CtBP-E1A blk: inhibitors of CtBP/E1A interaction. AlphaScreen GST-E1A/His-CtBP binding, 1536-well; stronger effect = lower value. activity change, % (concentration not given with the values). 340,000 compounds, 0.49% hits. AID 651724; in the data active = activity change below about -65%; inconclusive = mostly about -30% to -63%
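Homogeneous bead-based format: GST-tagged E1A captured on glutathione donor beads, His-tagged CtBP on nickel acceptor beads; compounds precede bead addition by 2 h at 37 °C.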
VP16 counter: Gal4-VP16 reporter inhibition counter-screen | Drosophila S2 Gal4-VP16 UAS-luciferase, luminescence, 20 h | Potency, µM (series often up to 53.6 µM), inactives show at the highest dose activity, negative = inhibition, hits mostly inhibitors | 310,000 compounds, 3.5% hits | AID 2546;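 note: Gal4-VP16 expression switched on by copper sulfate through the metallothionein promoter; potency is the fitted concentration of half-maximal effect; nearly all actives have a fitted effect of over 50% in size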
PKM2 act: PKM2 (human) enzyme activation | P14618 | 260,000 compounds, 0.34% hits | purified PKM2, Kinase-Glo ATP luminescence, activation; response scale: 0% is enzyme alone, no compound | AID 1631 | Potency, µM (highest dose often 57.5 µM), for inactives: at the top dose activation, usual class: activators; note: potency is the fitted concentration of half-maximal effect; nearly all actives have a fitted effect of over 55% in size
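Purified hPK-M2 (>95%) run at intermediate activity with 0.1 mM ADP and 0.5 mM PEP in 50 mM imidazole pH 7.2, KCl, MgCl2; 1 h room temperature. ATP formed read by Kinase-Glo luminescence; normalized to uninhibited and no-enzyme controls.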
Six1-Eya2 inh: Six1/Eya2 interaction inhibition; AlphaScreen GST-Six1/His-Eya2 binding, biochemical; stronger effect = lower value; activity change, % (test concentration not listed); 360,000 compounds, 0.56% hits; AID 651725; in the data active = activity change below about -65%; inconclusive = mostly about -30% to -63%
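AlphaScreen luminescence read after one hour at 37 °C in darkness. Pin-transferred compounds met GST-Six1 and His-Eya2 protein (5X stock 250 nM/500 nM) plus glutathione donor and Ni-chelate acceptor beads (5X, 50 ug/mL).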
RORg inh: ROR gamma (mouse) transcription inhibition; P51450; Drosophila S2 Gal4-RORgamma UAS-luciferase reporter, 20 h; Potency, µM (highest dose often 53.6 µM), for inactives: at the highest dose activity change, negative = inhibition, usual class: inhibitors; 310,000 compounds, 5.4% hits; AID 2551; note: potency is the fitted concentration of half-maximal effect; nearly all actives have a fitted effect of over 60% in size
Target sequence (P51450 whole entry, looked up, the tested form may be a part): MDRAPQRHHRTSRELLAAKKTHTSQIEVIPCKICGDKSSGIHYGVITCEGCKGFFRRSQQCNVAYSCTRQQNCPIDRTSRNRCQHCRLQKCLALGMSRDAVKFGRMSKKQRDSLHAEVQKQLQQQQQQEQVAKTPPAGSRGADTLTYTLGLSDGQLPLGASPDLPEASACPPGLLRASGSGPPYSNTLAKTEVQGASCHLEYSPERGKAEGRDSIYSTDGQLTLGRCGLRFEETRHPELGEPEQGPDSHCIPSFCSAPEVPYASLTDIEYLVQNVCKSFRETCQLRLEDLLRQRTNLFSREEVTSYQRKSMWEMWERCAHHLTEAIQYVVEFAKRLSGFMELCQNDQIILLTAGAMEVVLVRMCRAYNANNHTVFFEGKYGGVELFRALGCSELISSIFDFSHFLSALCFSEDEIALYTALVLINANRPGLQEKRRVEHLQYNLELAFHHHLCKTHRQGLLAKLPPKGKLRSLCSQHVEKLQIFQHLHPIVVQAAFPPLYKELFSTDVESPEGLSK
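Compounds are pin-transferred onto Drosophila Schneider cells expressing a copper-inducible Gal4–ROR gamma transactivation domain fusion. After 1 hr, copper sulfate is added to 700 uM final; luciferase is read 20 hr later.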
Numbers without * were called inactive; ? = inconclusive; · = no result given; [ ] = another dose, or the depositor's remark. Most compounds without a hit are left out; they make up all but 5.6% or so of the library. Unless noted, calls come from the whole dose curve; as a rule, active = well fitted curve in the direction sought with a large enough effect; inconclusive = small, poorly fitted or top-dose-only effect, or another doubt; inactive = no such curve, though single readings can be large; an effect the other way counts as inactive or inconclusive. % is set by controls: 0 for no effect and ±100 for the full control effect.

SMILES | CtBP-E1A blk | VP16 counter | PKM2 act | Six1-Eya2 inh | RORg inh
O=C(Nc1nc2ccccc2s1)c1cc(-c2ccco2)nc2ccccc12 | -29 | 13µM* | 2% | -22 | ?
Cc1cc2nc(CCN(C(=S)NCC3CCCO3)C3CCCC3)[nH]c2cc1C (stereo not drawn) | -7 | ? | -1% | -6 | 13µM*
Cn1cnc2cc(NCc3ccccc3O)ccc21 | · | 14% | -3%[11.5 µM] | -2 | -33%
Cc1nc(-c2ccccc2)c(-c2ccncc2)o1 | · | -3% | · | · | 6%
O=C(O)c1ccc(CN2C(=O)c3ccc(C(=O)O)cc3C2=O)cc1 | 5 | 0% | · | 7 | -18%
Cc1cc(C)cc(NC(=S)NCc2ccc3[nH]c4c(c3c2)CCCC4)c1 | -8 | 7.1µM* | -1% | -27 | 2.5µM*
COc1ccccc1-n1cc(-c2ccccc2)c2c(=S)nc[nH]c21 | · | 1µM* | · | -2 | 1µM*
N=C1/C(=C\c2coc3ccc(O)cc3c2=O)C(=O)N=C2SC=CN12 | -90* | -5% | 28µM* | -80* | 2%
S=c1[nH]nc(-c2ccncc2)n1/N=C/c1ccccc1 | 13 | ? | 18% | 10 | ?
O=C(COC(=O)CCCOc1ccccc1)NNC(=O)c1ccc([N+](=O)[O-])cc1 | 0 | 0% | -7% | -4 | -5%
Cc1nc([N+](=O)[O-])c(Br)n1Cc1ccc(Cl)c(Cl)c1 | · | ? | 15% | 5 | 7.1µM*
COc1cc(/C=N/Nc2nc3ccccc3s2)cc([N+](=O)[O-])c1O | · | -15% | -2% | -82* | 7%
S=c1[nH]nc(-c2cc3c(s2)-c2ccccc2CC3)o1 | -3 | 10µM* | 0% | 18 | 5µM*
Cc1ccccc1C(=O)NC(=S)Nc1ccc(N2CCOCC2)cc1 | -14 | ? | · | -16 | 20µM*
Cc1sc2ncn(CC(=O)N3CCOCC3)c(=O)c2c1-c1ccccc1 | 0 | -2% | 0% | 36 | -2%
CCCCCCN1C=CC(=C2C(=O)c3ccccc3C2=O)C=C1 | 6 | -9% | -24% | 10 | 23%
O=C(NCc1ccccc1)c1c[nH]c2ccccc2c1=O | · | 4% | 1%[11.5 µM] | 7 | 20%
CCNC(=S)N/N=C/c1c(Cl)cccc1Cl | · | 2.8µM* | -3% | -1 | 2.5µM*
Cc1ccc(NC(=O)C2CCN(S(=O)(=O)c3ccc4c(c3)NC(=O)C(C)S4)CC2)cc1Cl (stereo not drawn) | · | 7.1µM* | · | 4 | ?
COc1ccc(N=CC2=C(O)c3ccccc3C2=O)cc1 | 2 | ? | -33% | 1 | 3.2µM*
CN1C(=O)/C(=C/c2ccccc2OCc2cccc(F)c2)NC1=S | 0 | 3.2µM* | 0% | -12 | 4µM*
COc1cc(/C=N/NC(=S)NCc2ccccc2)ccc1OCC#N | -5 | ? | -3% | -5 | 10µM*
CCOC(=O)c1c2c(n(Cc3ccccc3)c1C)C(=O)C(=O)c1ccccc1-2 | -79* | · | · | ? | ·
Clc1ccc2c(N/N=C/c3ccccc3Br)ccnc2c1 | -13 | 18µM* | -4% | 5 | -110%
O=S(=O)(Nc1cccc2cccnc12)c1ccccc1 | -84* | 3.5µM* | · | -66* | 2µM*
SMILES | CtBP-E1A blk | VP16 counter | PKM2 act | Six1-Eya2 inh | RORg inh
NS(=O)(=O)c1ccc(CCNC(=O)CSCC(=O)Nc2ccc(Cl)cc2)cc1 | -3 | · | · | 3 | ·
Cc1cccc(OCCn2c(-c3ccco3)nc3ccccc32)c1 | -11 | -2% | 0% | -12 | 16µM*
c1ccc2cc(C3CCCCC3)ncc2c1 | 14 | · | · | 15 | ·
O=C1C(N2CCOCC2)=C(n2nnc3ccccc32)C(=O)c2ccccc21 | -16 | 5.6µM* | -13% | -17 | 5µM*
O=C(Nc1ccccc1)c1nnsc1S(=O)c1ccc(Cl)cc1 (stereo not drawn) | -5 | 4.5µM* | 18% | -1 | 16µM*
O=[N+]([O-])c1ccccc1/C=C/C=N/Nc1nc(N2CCCCC2)nc(N2CCCCC2)n1 | 2 | -8% | -4% | 1 | 11µM*
CS(=O)(=O)N1CCC2(CCCN(Cc3cc(C(F)(F)F)cc(C(F)(F)F)c3)C2)CC1 | · | -6% | · | · | 37%
CC(C)c1ccccc1NC(=S)NC1CCCCC1 | 5 | 10µM* | -6% | 9 | 0.45µM*
NC(=S)N/N=C1/CCSc2ccc3ccccc3c21 | · | 3.2µM* | -8% | -14 | 0.63µM*
CC(=O)c1ccc(S(=O)(=O)N(C)CCCC(=O)NCc2ccc3c(c2)OCO3)cc1 | -2 | · | · | -8 | ·
CC1CCN(C(=O)CNC(=O)c2ccc(Br)o2)CC1 | 19 | · | · | 12 | ·
NC(=S)Nc1nc2ccccc2s1 | 2 | 3.5µM* | -19% | 1 | ?
NCCCCCCCCCCNS(=O)(=O)c1cccc2c(Cl)cccc12 | · | 32µM* | · | · | ?
O=C(Nc1nc(-c2nc3ccccc3s2)cs1)C1CC1 | -13 | ? | 23% | 1 | 5.6µM*
O=[N+]([O-])c1cccnc1N/N=C/c1ccccc1O | -23 | -4% | -37% | -4 | -26%
O=C(Nc1ccc([N+](=O)[O-])cc1)Nc1nc(-c2ccc(Cl)s2)cs1 | 7 | 0.89µM* | -22% | 12 | 4µM*
Clc1ccc(-c2nc(-c3ccccn3)no2)cc1Cl | 13 | -20% | -25% | 2 | -31%
Fc1ccc(NC(=S)Nc2cccnc2)cc1Cl | · | -9% | -1% | 0 | -2%
COc1ccc(-n2c(C)cc(/C=C3\SC(=S)N(Cc4ccco4)C3=O)c2C)cc1 | -23 | -8% | 4% | 0 | 96%
O=C(Cn1c(=O)oc2ccccc21)Nc1n[nH]c(=S)s1 | -2 | 4% | 3% | -2 | 6%
COc1ccc(C)cc1NC(=O)c1nn(C)cc1Br | · | 0% | -3% | -2 | 2%
CCC(=O)NC(c1ccc(OC)c(OC)c1)c1cc(Cl)c2cccnc2c1O (stereo not drawn) | -85* | -4% | 1% | -82* | 0%
Cc1ccc(C)c(NC(=S)Nc2cccnc2)c1 | -12 | -5% | -2% | -8 | ?
Cc1ccc(C(=O)C[n+]2cc(-c3ccc(C)cc3)n3c2CCCCC3)cc1 | 0 | 5µM* | -22% | 3 | ?
O=C(CCS(=O)(=O)c1ccc(F)cc1)Nc1nnc(-c2ccco2)o1 | -14 | · | · | -10 | ·
CN1CCN(CC(=O)N2N=C(c3cccs3)CC2c2ccco2)CC1 (stereo not drawn) | -2 | ? | 4% | -3 | -40%
O=C1/C(=C\c2cccnc2)SC(=S)N1C1CCS(=O)(=O)C1 (stereo not drawn) | -11 | ? | 2% | -7 | 6.3µM*
Nc1nonc1-n1nnc(C(=O)N/N=C/c2ccccc2)c1CN1CCc2ccccc21 | -3 | -7% | · | -13 | -8%
O=C(Cc1ccc(NC(=O)C2CCN(C(=O)C3CCC3)CC2)cc1)Nc1ccc(C(=O)N2CCOCC2)cc1 | 7 | · | · | 4 | ·
